Source: PubChem
The list is not random: actives were taken first. Their share in the collection is about 5.5%.
Mito fusion yeast: mitochondrial division inhibition or fusion activation | S. cerevisiae fusion-defective mutant growth rescue, CellTiterGlo 48 h | Potency, µM (titrated, usually from 46.1 µM), without a hit: at the top dose growth rescue (activation), most hits filed as activators | 320,000 tested, 0.23% active | AID 485298; note: % of control where 0% means no effect; nearly all actives have a fitted effect of over 45% in size
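Temperature-sensitive fusion-defective S. cerevisiae (e.g. fzo1-1, mgm1-5) were grown with compound in YPEG medium (3% ethanol, 3% glycerol) for 48 hours at 37C. Growth rescue was measured as viability by CellTiterGlo luminescence after 10 minutes at ambient.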
BCR signal inh: chronic active BCR signaling inhibition | ABC-DLBCL IkBa-CBG/CBR reporter, luminescence ratio, 4 h | Potency, µM (highest dose often 46.1 µM), without a hit: at the top dose activity change, negative = inhibition, usual class: inhibitors | 340,000 tested, 0.05% active; active = well fitted inhibition curve with a large enough effect in the signal ratio, with a control signal flat, not every such curve was filed as active; inconclusive = small, poorly fitted or top-dose-only effect, or effect the other way, or a change in a side signal; the % refers to the signal ratio;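 note: plate controls were basal doxycycline-induced cells for no effect and cells given 10 µM MG132 for full effect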
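Compounds up to 46 uM were incubated four hours with TMD8 cells whose green CBG68 luciferase is fused to IkappaBalpha; red CBR luminescence normalised the signal, and concentration-effect curves were fitted to fusion, red and ratio data.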
uPA generation: cell surface uPA generation inhibition; AID 540303; cell surface uPA generation assay, qHTS; 330,000 tested, 0.31% active; Potency, µM (highest dose often 38.3 µM), for the others: at the top dose activity change, negative = inhibition, actives largely listed as inhibitors; active = well fitted inhibition curve with a large enough effect; inconclusive = small, poorly fitted or top-dose-only effect; inactive = no such curve, though single readings can be large or run the other way; tested in mouse RAW 264.7 cells; note: % is set by controls: 0 for no effect and ±100 for the full control effect; nearly all actives have a fitted effect of over 55% in size
Integrin act MD: activates integrin-mediated alleviation for muscular dystrophy; alpha7betagal myoblasts, beta-gal FDG fluorescence, 48 h; Potency, µM (titrated, usually from 38.3 µM), inactives show at the highest dose activation, actives largely listed as activators; 350,000 tested, 0.064% active;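 note: 100% = response of the positive control SU9516; nearly all actives have a fitted effect of over 60% in size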
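alpha7betagal+/- myoblasts (passage 13, 250/well) treated 48 h at 37C with compounds at 1:260 dilution of DMSO stock. Lysed, then beta-galactosidase activity read as FDG fluorescence (ex 480/em 540) after 30 min, with pre-read for autofluorescence.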
Gal4-VP16 FLuc: inhibits Gal4-VP16 luciferase reporter, ROR gamma counter-screen; Drosophila S2 Gal4-VP16 UAS-luciferase, luminescence, 20 h; AID 2546; Potency, µM (doses to about 53.6 µM), inactives show top-dose activity, negative = inhibition, actives largely listed as inhibitors; 310,000 tested, 3.5% active;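 note: Gal4-VP16 expression switched on by copper sulfate through the metallothionein promoter; % is set by controls: 0 for no effect and ±100 for the full control effect; nearly all actives have a fitted effect of over 50% in size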
RORgamma inh: ROR gamma (mouse) transcription inhibition; Drosophila S2 Gal4-RORgamma UAS-luciferase reporter, 20 h; Potency, µM (series often up to 53.6 µM), without a hit: at the highest dose activity change, negative = inhibition, hits mostly inhibitors; 310,000 tested, 5.4% active; AID 2551; note: % is set by controls: 0 for no effect and ±100 for the full control effect; nearly all actives have a fitted effect of over 60% in size
Target sequence (P51450 whole entry, looked up, the tested form may be a part): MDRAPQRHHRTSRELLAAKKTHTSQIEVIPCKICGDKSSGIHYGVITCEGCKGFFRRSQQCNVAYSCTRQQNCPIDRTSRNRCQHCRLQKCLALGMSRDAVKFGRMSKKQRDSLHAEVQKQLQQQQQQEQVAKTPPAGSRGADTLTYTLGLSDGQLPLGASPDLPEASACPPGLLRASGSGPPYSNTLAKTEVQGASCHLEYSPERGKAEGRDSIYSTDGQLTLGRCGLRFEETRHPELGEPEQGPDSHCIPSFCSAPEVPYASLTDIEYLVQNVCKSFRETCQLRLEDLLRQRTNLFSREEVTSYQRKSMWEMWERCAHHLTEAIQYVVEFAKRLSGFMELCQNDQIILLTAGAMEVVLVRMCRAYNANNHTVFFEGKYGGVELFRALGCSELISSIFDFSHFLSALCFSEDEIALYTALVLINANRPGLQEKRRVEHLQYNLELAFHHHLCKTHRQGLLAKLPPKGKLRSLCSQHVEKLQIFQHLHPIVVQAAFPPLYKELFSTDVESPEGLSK
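Drosophila S2 cells stably expressing Gal4-DBD/mouse RORγ fusion under metallothionein promoter plus UAS-luciferase; compound 1 h, then 700 uM CuSO4 induction for 20 h at ambient temperature; inhibition read as reduced luminescence.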
Active calls of the source: *; ? = inconclusive; · = no result shown; [ ] = dose if it differs, or a comment. Unless noted, calls come from the whole dose curve; as a rule, active = well fitted curve in the direction sought with a large enough effect; inconclusive = small, poorly fitted or top-dose-only effect, or another doubt; inactive = no such curve, though single readings can be large; an effect the other way counts as inactive or inconclusive. Potency is the fitted concentration of half-maximal effect.

SMILES	Mito fusion yeast	BCR signal inh	uPA generation	Integrin act MD	Gal4-VP16 FLuc	RORgamma inh
CCC(=O)Oc1ccc2c(c1)CCC1C2CC[C@]2(C)C(OC(=O)CC)CCC12 (stereo partly specified)	·	·	·	·	6%	-13%
C/C(=N\NC(=O)c1cc(Cl)ccc1O)c1ccc(Br)s1	11%	?	2%	0%	2.5µM*	6.3µM*
CC(C)NC(=S)N=Nc1c(O)[nH]c2ccc([N+](=O)[O-])cc12	-5%	?	-17%	-53%	1%	-7%
Cc1ccc(O)c(C2=NNC(O)(C(F)(F)F)C2)c1 (stereo unspecified)	-4%	20%	-10%	28%	-23%	0%
COc1cc(OC)c(C(=O)OCCCOC(=O)c2cc(OC)c(OC)cc2OC)cc1OC	-4%	-2%	2%	4%	10µM*	7.9µM*
Cc1ccc(NC(=S)NNC(=S)NCc2ccccc2)cc1	-3%	4%	4%	-4%	-10%	-24%
CN(C)C(=S)NC(=O)C12CC3(C)CC(C)(CC(C)(C3)C1)C2	-7%	3%	0%	8%	-23%	2.5µM*
Cc1ccc(C(=O)c2ncc[nH]2)cc1	-6%	-2%	-14%	-16%	·	·
Cc1nnc2sc(-c3csc4c3CCCC4)nn12	12%	?	2%	6%	1%	-35%
CCN(CC)S(=O)(=O)c1cccc(C(=O)N/N=C(\C)c2cccs2)c1	5%	5%	-3%	0%	?	3.5µM*
OCl	·	·	·	·	-10%	9%
CC(C)NC(=O)Cn1cc(S(=O)(=O)N2CCCC2)c(S(=O)(=O)N2CCCC2)c1	2%	9%	-1%	3%	4%	-17%
CCOc1ccc(C(=O)Nc2cccc(C(=O)O)c2)cc1Cl	-6%	?	-11%	?	?	6.3µM*
CN1/C(=C\C=C(C#N)C#N)C(C)(C)c2ccccc21	5%	6%	-4%	8%	3%	-1%
Cc1cccc(C(=O)NCCC(=O)N2CCc3ccccc3C2)c1	6%	4%	15%	7%	·	·
CC(=O)N1CCN(S(=O)(=O)c2cccc(C(=O)OCC(=O)N(CCC#N)c3ccc(F)cc3)c2)CC1	-3%	2%	2%	14%	·	·
CCC(C)c1ccc(NC(=S)N2CCN(c3ccccn3)CC2)cc1 (stereo unspecified)	-2%	?	3%	-24%	13µM*	?
CCc1cc(Cn2nc(-c3ccccc3)cc2C(=O)NCc2cccs2)on1	13µM*	4%	?	-33%	·	·
CC(C)(C)c1cc(NC(=O)CCl)n(-c2ccccc2)n1	-15%	?	-6%	-68%	?	?
CN1CCC2(CC1)N=C(c1ccc(F)cc1)C(=S)N2C(=O)c1ccccc1	2%	?	4%	-21%	?	?
C/C(=N\Nc1ncc(Cl)cc1Cl)c1ccc2c(c1)OCO2	0%	?	3%	8%	?	7.1µM*
CC1=C(C(=O)OC2CCCCC2)C(c2cccs2)n2c(nc3ccccc32)N1 (stereo unspecified)	-6%	?	2%	24%	?	4.5µM*
COc1ccc(N(C(=O)c2snc(C(N)=O)c2N)C(C(=O)NCc2ccccc2)c2ccc(O)cc2)cc1 (stereo unspecified)	-3%	-9%	4%	4%	23%	16%
Cc1ccc(C(=O)NNC2=NCCC2)cc1	2%	-2%	5%	31%	18µM*	10µM*
c1ccc(-c2nnc(NC3=NCCC3)o2)cc1	4%	?	-8%	11%	0%[10 µM]	7.1µM*
SMILES	Mito fusion yeast	BCR signal inh	uPA generation	Integrin act MD	Gal4-VP16 FLuc	RORgamma inh
O=c1c2ccccc2[nH]c(=S)n1Cc1ccccc1Cl	-16%	-2%	3%	-16%	5µM*	3.5µM*
COc1cc(/C=C/C(=O)c2ccc([N+](=O)[O-])o2)ccc1O	-35%	?	?	-26%	·	·
O=C(O)C1CC(=O)N(CCc2ccc(F)cc2)C1 (stereo unspecified)	-3%	-1%	-1%	3%	-1%	-22%
CC(=O)NC(=S)Nc1sc2c(c1C#N)CCCCC2	-2%	?	-10%	6%	8.9µM*	11µM*
O=C(N/N=C\c1ccc(Sc2ccccn2)o1)c1cccc(Br)c1	-14%	?	-2%	0%	?	8.9µM*
O=[N+]([O-])c1cc([N+](=O)[O-])c2cc3ccccc3nc2c1	9%	?	-1%	3%	2.8µM*	3.2µM*
CCn1c(NC(=S)Nc2ccccc2)nc2ccccc21	-7%	?	-5%	-27%	2.8µM*	4.5µM*
Cc1ccc(-c2nnc(N3CCN(C(=O)COc4cccc(C)c4)CC3)c3ccccc23)cc1	13µM*	-9%	3%	-17%	?	16%
Oc1[nH]c2ccc(Br)cc2c1N=NC(=S)Nc1ccc(F)cc1	4%	?	-8%	-67%	7.9µM*	0.79µM*
CN1C2Cc3c(n(C)c4ccccc34)C1CC=C2CO (stereo unspecified)	-11%	3%	14%	9%	·	·
Cc1ccc(NCc2n[nH]c(=S)n2-c2ccccc2)cc1	1%	-1%	2%	0%	-5%	8.9µM*
Cc1cc(/C=C2/C(=O)NN(c3ccccc3)C2=O)c(C)n1-c1ccc(O)cc1	-1%	?	-7%	-17%	4µM*	14µM*
NNC(=O)CSc1nc(-c2ccccc2)cn1-c1ccccc1	1%	12%	3%	-8%	18%	5.6µM*
COc1cc(C(c2c(C)[nH][nH]c2=O)c2c(C)[nH][nH]c2=O)ccc1OC(=O)c1cccc([N+](=O)[O-])c1	-5%	4%	-2%	10%	9%	21%
Cc1ccc(-c2nc3cnccn3c2Nc2ccc3c(c2)OCO3)cc1	-6%	?	-14%	-4%	0%	42%
COc1cc2c(cc1OC)C(COc1ccc(F)cc1)N(C(=O)c1ccc(S(=O)(=O)N3CCCC3)cc1)CC2 (stereo unspecified)	·	-2%	·	·	·	·
CC(O)CNc1nc2sc3c(c2c(=O)n1CCc1ccccc1)CCCCC3 (stereo unspecified)	20µM*	?	-3%	-22%	?	?
COc1ccc(NC(=O)c2cc(-c3ccncc3)nc3ccc(Br)cc23)cc1OC	4%	1%	1%	-26%	20µM*	?
COc1cc(OC)cc(N(C(=O)CNC(=O)c2cccs2)C(C(=O)NCC2CCCO2)c2ccccc2)c1 (stereo unspecified)	-4%	2%	6%	-81%	0%	-11%
CCC1=NN(C(=O)C(=O)Nc2ccccc2OC)C(O)(C(F)(F)F)C1 (stereo unspecified)	3%	?	-7%	-17%	?	13µM*
COc1ccc(NC(=S)NC(=O)/C=C/c2ccco2)cc1	-8%	?	-12%	-15%	-19%	-3%
